DAX1 inh-1: inhibitors of human orphan nuclear receptor DAX1 (NR0B1); HEK293 Gal4-DAX1 luciferase reporter, luminescence; P51843; inhibition, % at 6.75 µM; 340,000 compounds, 0.99% hits;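 active means inhibition above the mean over all tested compounds plus 3 SD, cut at about 4.2% in these data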;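 further: 0% = DAX1-transfected cells with DMSO and 100% = empty-vector control cells with DMSO; inhibition shows as a rise in luminescence from relieved DAX1 repression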
Target sequence (P51843 207-470 limits assumed): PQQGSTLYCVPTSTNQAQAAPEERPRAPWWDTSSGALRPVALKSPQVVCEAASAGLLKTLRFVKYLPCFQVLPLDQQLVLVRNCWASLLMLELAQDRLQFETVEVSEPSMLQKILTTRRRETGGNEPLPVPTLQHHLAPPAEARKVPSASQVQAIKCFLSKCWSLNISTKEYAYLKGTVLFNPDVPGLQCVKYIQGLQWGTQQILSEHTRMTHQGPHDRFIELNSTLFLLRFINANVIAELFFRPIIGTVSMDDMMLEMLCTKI
hgDAF-12 ag: hgDAF-12 agonism, primary luciferase screen | HEK293 GAL4-hgDAF12 UAS-luciferase reporter, agonist luminescence; normalized to butyrate control | activation, % at 6.8 µM | 370,000 compounds, 1.8% hits | AID 687014;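 active means activation above a cutoff set at the mean of all screened compounds plus 3 SD, cut at about 10% in these data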;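 further: 0% = DMSO wells and 100% = sodium butyrate wells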
ssDAF-12 act: S. stercoralis DAF-12 activation, primary screen. HEK293 ssDAF-12/GRIP1 lit1-tk-luc reporter, luminescence; % of 3 µM dafachronic acid response. activation, % at 6.8 µM. 370,000 compounds, 1% hits;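 active means activation above the mean over all tested compounds plus 3 SD, cut at about 0.9% in these data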;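 further: 0% = DMSO-only wells and 100% = 3 µM delta7-dafachronic acid wells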
hcDAF-12 act: activates DAF-12 receptor from parasite H. contortus; 370,000 compounds, 1.4% hits; activation, % at 6.8 µM; HEK293 hcDAF-12 lit1-tk-luc reporter, luminescence; 0% DMSO, 100% Δ7-dafachronic acid;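 active means activation above the mean of all tested compounds plus 3 SD, cut at about 5.5% in these data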;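 further: 100% = response to 3 µM Δ7-dafachronic acid high control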
DAX1 inh-2: blocks DAX1 repression of SF-1 activated StAR promoter | HEK293T StAR-luciferase reporter, SF-1/DAX-1 repression relief | inhibition, % at 6.8 µM | 370,000 compounds, 1.1% hits | AID 652010;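 active means inhibition above the mean over all tested compounds plus 3 SD, cut at about 3.6% in these data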;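 further: 0% = DAX-1 cells with DMSO and 100% = cells lacking DAX-1 with DMSO; higher inhibition means more luminescence from relief of DAX-1 repression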
DAX1 conf: confirmation of human DAX1 (NR0B1) inhibitors; shares compounds with DAX1 inh-2; HEK293T StAR-promoter luciferase reporter, SF-1/DAX-1 repression; inhibition, % at 6.8 µM; 2,400 compounds, 87% hits;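 active means inhibition above the average of every tested compound plus 3 SD, cut at about 3.8% in these data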;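 further: 0% = DAX-1 cells with DMSO and 100% = no DAX-1 control cells with DMSO; active compounds raise luminescence by relieving repression of the StAR reporter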
Target sequence (P51843 whole entry, looked up): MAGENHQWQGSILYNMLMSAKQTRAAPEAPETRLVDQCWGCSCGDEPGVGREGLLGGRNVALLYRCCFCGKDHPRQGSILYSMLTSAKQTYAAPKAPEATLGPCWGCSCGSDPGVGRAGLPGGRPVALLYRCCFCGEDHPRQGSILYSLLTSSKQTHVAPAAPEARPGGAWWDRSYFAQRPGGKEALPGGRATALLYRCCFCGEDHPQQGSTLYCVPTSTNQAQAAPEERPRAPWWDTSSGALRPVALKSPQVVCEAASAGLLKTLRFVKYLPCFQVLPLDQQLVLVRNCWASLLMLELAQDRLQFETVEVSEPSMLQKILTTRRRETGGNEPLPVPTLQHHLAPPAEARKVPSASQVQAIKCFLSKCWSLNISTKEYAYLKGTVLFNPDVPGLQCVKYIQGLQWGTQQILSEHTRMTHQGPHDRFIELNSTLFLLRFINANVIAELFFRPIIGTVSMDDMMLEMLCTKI
SF1 AF2mut Luc: counter-screen for DAX1 inhibitors: nonselective inhibitors with SF-1 AF2 mutant; shares compounds with DAX1 inh-2; AID 652136; 2,400 compounds, 78% hits; HEK293 StAR-luciferase, luminescence; inhibition, % at 6.8 µM;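 active means inhibition above the mean of all tested compounds plus 3 SD, cut at about 3% in these data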;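 further: 0% = DAX-1 transfected cells with DMSO and 100% = cells without DAX-1 with DMSO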
LXRb hcDAF ctr: counter-screen for hcDAF-12 agonists: agonists of human LXR-beta. activation, % at 6.8 µM. shares compounds with hcDAF-12 act. AID 743027. HEK293 Gal4-LXR tk-luc reporter, luminescence, 24 h; normalized: DMSO 0%, positive control 100%. 3,400 tested, under 10 active;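 active means mean percent activation of the reporter above a cutoff set as the average over tested compounds plus their standard deviation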
hcDAF12 conf: confirmation of H. contortus DAF-12 agonists | HEK293 hcDAF-12 lit1-tk-luc reporter, luminescence; % of Δ7-dafachronic acid response | shares compounds with hcDAF-12 act | 3,400 compounds, 61% hits | activation, % at 6.8 µM;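 active means mean activation across triplicate tests above the threshold derived from the earlier primary screen, cut at about 5.5% in these data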;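 further: 0% = DMSO only wells and 100% = 3 µM Δ7-dafachronic acid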
hgDAF12 conf: confirmation of H. glycines DAF-12 agonists | shares compounds with hgDAF-12 ag | HEK293 GAL4-hgDAF12 luciferase reporter, agonist mode; percent of butyrate response | activation, % at 6.8 µM | 3,300 compounds, 80% hits | AID 743050;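 active means mean activation over triplicate wells above the hit cutoff derived from the earlier primary screen, cut at about 11% in these data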;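 further: 0% = DMSO low control and 100% = 2 mM sodium butyrate high control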
LXRb DAF12 ctr: activates human LXR-beta, counter-screen for DAF-12 agonists; shares compounds with hgDAF-12 ag; HEK293 Gal4-LXR luciferase reporter, 24 h; activation, % at 6.8 µM; 3,300 tested, under 10 active; AID 743051;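 active means mean activation of the triplicate above a set limit carried over from the primary screen, none filed active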
* = called active by the depositor; nt = no result shown. Hits are enriched below; roughly 4.1% of the tested compounds scored in any of these assays.

SMILES | DAX1 inh-1 | hgDAF-12 ag | ssDAF-12 act | hcDAF-12 act | DAX1 inh-2 | DAX1 conf | SF1 AF2mut Luc | LXRb hcDAF ctr | hcDAF12 conf | hgDAF12 conf | LXRb DAF12 ctr
COC(=O)c1cc(-c2c(C)noc2C)c(=O)n2c1CCC2 | nt | -1 | -1 | 2 | -1 | nt | nt | nt | nt | nt | nt
O=C(OCc1nc2ccccc2s1)c1ccc([N+](=O)[O-])o1 | 0 | nt | nt | nt | nt | nt | nt | nt | nt | nt | nt
COc1cccc(CCNC(=O)c2cc(COc3ccc(C)c(C)c3)on2)c1OC | 4.4* | 14* | 0 | 4 | 4.6* | 7.8* | 3.4* | nt | nt | 16* | 1
Cc1ccc(CN2CC(C(=O)Nc3cc(C)ccn3)CC2=O)cc1 (stereo not drawn) | 2 | 22* | 0 | 3 | 11* | 12* | 3.1* | nt | nt | 22* | 0
COc1ccc(/C=C/c2nc(-c3ccccc3O)n[nH]2)cc1 | 2 | 20* | 0 | 6.5* | 4.6* | 14* | 8.4* | nt | nt | 18* | 0
CC(C)[C@H]1Cn2nnc(-c3ccccc3)c2Cn2c3ccccc3c(=O)n21 | nt | 1 | 0 | -1 | 0 | nt | nt | nt | nt | nt | nt
Cc1ccc(-n2c(SCC(=O)Nc3ccc(S(=O)(=O)Nc4nccs4)cc3)nnc2-c2cccs2)cc1 | nt | -2 | -1 | 0 | 1 | nt | nt | nt | nt | nt | nt
O=C(Nc1ccc2c(c1)OCCO2)C1C(c2ccccc2)=Nc2ccccc2N1C(=O)c1cccnc1 (stereo not drawn) | nt | 20* | 0 | 11* | 13* | 20* | 7.9* | 2 | 7.1* | 12* | 1
N#C/C(=N\Nc1ccc(Cl)cc1)C(=N)N1CCCCC1 | 2 | 15* | 1.0* | 7.8* | 5.9* | 15* | 11* | 2 | 6.6* | 19* | 1
O=C(Nc1ccc(F)cc1Cl)C1CCCN1S(=O)(=O)c1cccc2cccnc12 (stereo not drawn) | nt | 1 | -2 | -4 | -2 | nt | nt | nt | nt | nt | nt
O=C(Nc1ccc2c(c1)OCO2)c1ccc(Cl)s1 | 0 | 16* | 1.9* | 14* | 4.6* | 12* | 9.9* | 2 | 12* | 21* | 1
COc1ccccc1N1CC(C(=O)Nc2nc(C)cs2)CC1=O (stereo not drawn) | 0 | 0 | 1 | 4 | 2 | nt | nt | nt | nt | nt | nt
O=C1Nc2ccccc2N(C(=O)c2ccc3ccccc3c2)C1c1nc2ccccc2[nH]1 (stereo not drawn) | nt | 27* | 1.8* | 6.7* | 13* | 3 | 2.9* | 0 | 1 | 10 | 0
CCC(=O)Nc1cccc(-c2ccc(N3CCCCC3)nn2)c1 | -1 | 14* | 0 | 5.9* | 15* | 10* | 4.7* | nt | nt | 15* | 1
O=C(/C(C=Nc1ccc(Br)cc1)=C(/O)c1ccco1)C(F)(F)F | 0 | 19* | 0 | 5 | 5.3* | 17* | -3 | nt | nt | 16* | 1
Cc1cccc(C)c1N/C=C/c1onc(C)c1[N+](=O)[O-] | 0 | -2 | -1 | 0 | 0 | nt | nt | nt | nt | nt | nt
CC(C)C(=O)Nc1ccc(C=C2C=Cc3ccccc32)cc1 | nt | 17* | 0.9* | 3 | 5.5* | 8.8* | 5.0* | nt | nt | 20* | 1
CN(CCOC(=O)c1cc2ccccc2o1)C1CN(Cc2cn(Cc3ccccc3Cl)nn2)S(=O)(=O)C1 (stereo not drawn) | nt | 3 | -1 | -1 | 0 | nt | nt | nt | nt | nt | nt
COc1nc(C)ccc1-c1noc(-c2ccco2)n1 | 0 | 15* | 1 | 7.8* | 5.0* | 12* | 5.4* | 2 | 6.6* | 15* | 1
Cc1ccc2nsnc2c1NC(=O)c1sc2ccccc2c1Cl | 0 | 0 | -2 | 0 | 0 | nt | nt | nt | nt | nt | nt
COc1ccc(NC(=O)N2CCc3ccccc32)cc1 | -1 | 16* | 1.0* | 9.1* | 5.1* | 15* | 5.8* | 1 | 7.4* | 18* | 1
O=c1c2c(nc3cc(-c4cccc(Cl)c4)[nH]n13)CCC2 | 2 | 15* | 1 | 5 | 5.5* | 16* | 6.7* | nt | nt | 14* | 1
O=C(Nc1nc2c(s1)COc1ccccc1-2)c1cccs1 | 4.8* | 15* | -2 | 0 | 12* | 8.8* | 9.4* | nt | nt | 7 | 0
O=C(CSc1cnc2ccccc2n1)c1ccc(F)cc1 | -2 | 19* | 1.1* | 9.2* | 5.4* | 7.3* | 4.4* | 1 | 4 | 17* | 1
CCOC(=O)CC[C@@]1(C(=O)OCC)C[C@@H](CC(=O)NCC23CC4CC(CC(C4)C2)C3)C(=O)N2CCCC=C21 | nt | -1 | -2 | -2 | -2 | nt | nt | nt | nt | nt | nt
SMILES | DAX1 inh-1 | hgDAF-12 ag | ssDAF-12 act | hcDAF-12 act | DAX1 inh-2 | DAX1 conf | SF1 AF2mut Luc | LXRb hcDAF ctr | hcDAF12 conf | hgDAF12 conf | LXRb DAF12 ctr
O=C(Nc1ccc(C(F)(F)F)cc1)OC1CCC12CCCCC2 (stereo not drawn) | nt | -2 | -1 | -1 | 0 | nt | nt | nt | nt | nt | nt
O=C(COc1ccccc1[N+](=O)[O-])Nc1ccc2c(c1)OCO2 | 3 | 15* | 0 | 9.2* | 6.7* | 6.8* | 4.1* | 1 | 5.8* | 12* | 1
Cc1c[nH]c2cccc(-c3c(Cl)cccc3Cl)c12 | nt | 0 | 0 | -1 | -1 | nt | nt | nt | nt | nt | nt
Cc1ccc2nc(-c3ccc(NC(=O)CSCC(=O)O)cc3)sc2c1 | 4 | 24* | 1 | 7.0* | 4.8* | 15* | 8.8* | 1 | 5.8* | 18* | 1
O=C(N[C@H](Cc1ccccc1)C(=O)N1CCCN(Cc2ccccc2F)CC1)[C@H]1O[C@@H](n2ccc(=O)[nH]c2=O)[C@H](O)[C@@H]1O | nt | 6 | 0 | 1 | 0 | nt | nt | nt | nt | nt | nt
Cn1cc(/C=N/NC(N)=S)c2ccccc21 | -1 | -1 | -2 | 2 | -1 | nt | nt | nt | nt | nt | nt
Cc1ccc(C(C(=O)NC(C)(C)C)N(Cc2ccco2)C(=O)Cn2nnc(-c3cccs3)n2)cc1 (stereo not drawn) | 0 | -1 | -1 | -2 | -1 | nt | nt | nt | nt | nt | nt
